Inconclusive results are not listed. Calls of active or inactive are those of the source. Unless noted, no rule for the calls is given here.

A short description of assay [1]: qHTS profiling of the MIPE4 collection as inhibitors of Plasmodium falciparum (HB3) proliferation (AID 743347).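 Also: plate controls were DMSO vehicle wells for no effect and artemisinin wells for full effect.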 As to conditions: P. falciparum HB3 in erythrocytes, SYBR Green DNA, 72 h; at 28.5 µM (top of the series) unless noted. The procedure, abridged:
(§1)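 Parasite DNA was quantified by SYBR Green I fluorescence (ex 485, em 535 nm) after overnight lysis in saponin/Triton buffer at room temperature. Cultures at 0.3% parasitemia and 2.5% hematocrit were first exposed to compound for 72 h at 37 C; signals were normalised to artemisinin (0.29 uM) and vehicle wells.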

Assay [2] can be described thus: High-throughput drug toxicity screening in the BPDCN cell line Gen2.2 (AID 1224824).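 Also: cells exposed to compounds for 48 h before reading.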 The conditions noted are these: Gen2.2 BPDCN cells; at 45.8 µM (top of the series) unless noted. Summed up:
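CellTiter-Glo luminescence after 48 h compound exposure of Gen2.2 cells; percent activity set with DMSO as 100% and bortezomib (9.2 uM final) as 0%. Cells seeded at 500 per well, RPMI + 10% FBS, 37 °C.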

Assay [3] in a line: High-throughput drug toxicity screening in the BPDCN cell line Cal-1 (AID 1224825). As to conditions: Cal-1 BPDCN cell viability, qHTS; at 45.8 µM (top of the series) unless noted. Summed up:
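Viability of the BPDCN line Cal-1 is measured as ATP-based luminescence (CellTiter-Glo) following 48 h incubation with compounds. Percent activity uses DMSO-treated wells as 100% and 9.2 uM bortezomib as 0%.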
A general note: Quantitative high-throughput screening tests each substance at several concentrations.

Assay [4] is described as follows: qHTS assay for measurement of the activity of small molecule inhibitors on Zika virus induced Caspase-3 activity in human iPSC derived neural progenitor cells (hNPCs) (AID 1224857; active = well fitted curve in the direction sought with a large enough effect; an effect the other way counts as inactive or inconclusive; also: % of control where 0% means no effect; nearly all actives have a fitted effect of over 65% in size). The procedure, abridged:
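Pretreat hNPCs with compound 1 h; infect ZIKV 2 FFU/cell; 6 h 37 C, 5% CO2; Caspase-Glo 3/7, 30 min RT; luminescence; normalize to no-virus and virus-only wells.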

Assay [5] in a line: qHTS Screen of the MIPE 4.0 Collection Against Ewings Sarcoma (TC71) (AID 1259253; active = well fitted curve in the direction sought with a large enough effect; an effect the other way counts as inactive or inconclusive; also: potency is read from the fitted curve at half-maximal effect; nearly all actives have a fitted effect of over 40% in size). The procedure, abridged: (§2)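 Measured: ATP luminescence (CellTiter-Glo) 10 min after reagent addition, following 48 h drug treatment. Relative luciferase units converted to percent activity, with no-cell wells as full and DMSO wells as zero inhibition.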
A short description of assay [6]: qHTS Screen of the MIPE 4.0 Collection Against Ewings Sarcoma (EW8) (AID 1259255; active = well fitted curve in the direction sought with a large enough effect; an effect the other way counts as inactive or inconclusive; also: potency is read from the fitted curve at half-maximal effect; nearly all actives have a fitted effect of over 35% in size). The procedure, abridged: as §2
The nature of assay [7]: qHTS Screen of the MIPE 4.0 Collection Against Ewings Sarcoma (TC32) (AID 1259256; active = well fitted curve in the direction sought with a large enough effect; an effect the other way counts as inactive or inconclusive; also: potency is read from the fitted curve at half-maximal effect; nearly all actives have a fitted effect of over 45% in size). Summed up:
as §2

Assay [8] in a line: qHTS profiling of the MIPE4 collection as inhibitors of Plasmodium falciparum (3D7) proliferation (AID 743344).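 Also: scaled between DMSO vehicle wells and 0.29 µM artemisinin as full inhibition.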 The conditions noted are these: P. falciparum 3D7 in erythrocytes, SYBR Green DNA fluorescence, 72 h; at 28.5 µM (top of the series) unless noted. The procedure, abridged:
as §1

Assay [9] can be described thus: qHTS profiling of the MIPE4 collection as inhibitors of Plasmodium falciparum (DD2) proliferation (AID 743345). As to conditions: P. falciparum Dd2 in erythrocytes, SYBR Green DNA, 72 h; at 28.5 µM (top of the series) unless noted. Summed up:
as §1

Assay [10] can be described thus: qHTS profiling of the MIPE4 collection as inhibitors of Plasmodium falciparum (DD2) proliferation (Rep 2) (AID 743346). The conditions noted are these: P. falciparum Dd2 in erythrocytes, SYBR Green DNA, 72 h; at 28.5 µM (top of the series) unless noted. Summed up: as §1
Assay [11] can be described thus: qHTS assay for measurement of the activity of small molecule inhibitors on Zika virus induced Caspase-3 activity in human astrocytoma cells (AID 1224859; active = well fitted curve in the direction sought with a large enough effect; an effect the other way counts as inactive or inconclusive;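 also: plate controls were ZIKV-infected untreated cells for no effect and uninfected cells for full effect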). Summed up: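 Human SNB-19 astrocytoma cells in RPMI 1640 with 10% FBS receive compound one hour ahead of Zika virus at 2 FFU/cell. After 6 h infection, caspase-3/7 activity is detected by Caspase-Glo luminescence.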

Assay [12] can be described thus: qHTS Screen of the MIPE 4.0 Collection Against Ewings Sarcoma (RDES) (AID 1259252; active = well fitted curve in the direction sought with a large enough effect; an effect the other way counts as inactive or inconclusive; also: potency is read from the fitted curve at half-maximal effect; nearly all actives have a fitted effect of over 35% in size). The procedure, abridged:
as §2

A short description of assay [13]: qHTS profiling for inhibitors of Plasmodium falciparum (DD2) proliferation (AID 743323). The conditions noted are these: lower = more inhibition; at 28.7 µM (top of the series) unless noted. Summed up: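 Parasite DNA quantified by SYBR Green fluorescence (ex 485, em 535 nm) after saponin/Triton lysis and overnight dark incubation. Cultures: 0.3% parasitemia, 2.5% hematocrit, 72 h, 37 C; data scaled between DMSO and 0.29 uM artemisinin.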

A short description of assay [14]: qHTS profiling for inhibitors of Plasmodium falciparum (HB3) proliferation (AID 743324; active = well fitted curve in the direction sought with a large enough effect; an effect the other way counts as inactive or inconclusive;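 also: 100% = DMSO vehicle wells and 0% = artemisinin-treated control wells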). The conditions noted are these: Plasmodium falciparum HB3 blood-stage proliferation; at 28.7 µM (top of the series) unless noted. The procedure, abridged: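 SYBR Green fluorescence (485 ex/535 em) of lysed cultures, incubated overnight at room temperature in the dark, quantifies parasite DNA. Infected erythrocytes at 0.3% parasitemia and 2.5% hematocrit were exposed 72 h; values normalized to DMSO and 0.29 uM artemisinin controls.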

A short description of assay [15]: Identifying Small Molecule Inhibitors of Pancreatic Cancer Stem Cells (A2780, Spheroid) (AID 1259357; active = well fitted curve in the direction sought with a large enough effect; an effect the other way counts as inactive or inconclusive;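 also: spheroids pre-formed over 14 days in stem cell medium on hydrogel; compound exposure lasted 48 h before the ATP luminescence read; 100% = DMSO treated cells and 0% = wells without cells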). The conditions noted are these: Potency: A2780 spheroid viability. The procedure, abridged:
(§3)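 Spheroids grown 14 days in stem cell media on hydrogel-coated nonadherent plates; 2D lines seeded directly. Compounds added after 4 h attachment, 48 h at 37C, 5% CO2; CellTiter-Glo luminescence normalized to DMSO (no inhibition) and no-cell wells (full inhibition).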

Assay [16] in a line: Identifying Small Molecule Inhibitors of Pancreatic Cancer Stem Cells (Panc1, Spheroid) (AID 1259359; active = well fitted curve in the direction sought with a large enough effect; an effect the other way counts as inactive or inconclusive;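 also: potency is read from the fitted curve at half-maximal effect; compound exposure lasted 48 h before reading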). The procedure, abridged: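 Adherent (2D) versus sphere (3D) formats; spheres generated 14 d in SCM beforehand. Compound transferred by pin tool after 4 h, 48 h incubation, CellTiter-Glo endpoint.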
The nature of assay [17]: Identifying Small Molecule Inhibitors of Pancreatic Cancer Stem Cells (SN12C, Spheroid) (AID 1259360; active = well fitted curve in the direction sought with a large enough effect; an effect the other way counts as inactive or inconclusive; also: potency is read from the fitted curve at half-maximal effect). The conditions noted are these: Potency: SN12C spheroid viability. Summed up:
as §3

In assay [1], `COc1nccc(-c2c(-c3ccc(F)cc3)ncn2C2CCNCC2)n1` gave a growth, % of control of 35.6%. Further, the cell viability, % of control (lower = more cytotoxic) in assay [2] worked out at 136%. Also, the viability (% of control) in assay [3] stood at 73.4%. The Potency result in assay [4] is “inactive”. Further, the figures for the Potency in assay [5], in assay [6] and in assay [7] were 5.9 µM (active), 9.35 µM (active) and 16.6 µM (active), respectively.

`NS(=O)(=O)c1ccc(Nc2nc(OCC3CCCCC3)c3[nH]cnc3n2)cc1` returned a parasite growth, % of DMSO control in assay [8] of 17.4%. In [9], this molecule showed a parasite growth remaining, % of DMSO control (lower = more inhibition) of 13.9%. Moreover, the parasite growth, % of control (lower = inhibition) in assay [10] amounted to 24.8%. The molecule further had a growth, % of control in [1] of 11%. Also, the cell viability, % of control (lower = more cytotoxic) in assay [2] came out at 12%. The Potency result in assay [4] and in assay [11] was “inactive” throughout. Further, the Potency in [12] was 5.9 µM (active); in assay [5], 14.8 µM (active); in [7], 16.6 µM (active).

For `Nc1ccn([C@@H]2O[C@H](CO)[C@@H](O)[C@H]2O)c(=O)n1`, the parasite growth, % of DMSO control in assay [8] was determined as 89.8%. Moreover, the parasite growth remaining, % of DMSO control (lower = more inhibition) in [9] is 97.8%. The parasite growth, % of control (lower = inhibition) in assay [10] was found to be 117%. The molecule also returned a growth, % of control in [1] of 108%. Also, the cell viability, % of control (lower = more cytotoxic) in assay [2] stood at 86.2%. The molecule also registered a viability (% of control) in assay [3] of 11.3%. Moreover, in assay [4], the Potency entry was “inactive”. In assay [6], the Potency was 0.0935 µM (active).

Molecule `O=S(=O)(O)c1ccc2cc(N=Nc3cc(S(=O)(=O)O)c4cccnc4c3O)ccc2c1` gave a parasite growth, % of DMSO control in assay [8] of 84.5%. This molecule registered a parasite growth remaining, % of DMSO control (lower = more inhibition) in [9] of 87.9%. Further, the growth, % of control in assay [1] is 47.7%. Further, the cell viability, % of control (lower = more cytotoxic) in assay [2] turned out to be 63.9%. In addition, the Potency result in [4] and in assay [11] was “inactive” each time. The Potency is 18.7 µM (active) in assay [12], 14.8 µM (active) in assay [5] and 16.6 µM (active) in assay [7].

As to `CC[C@H](C)n1cc(C)c2c(C(=O)NCc3c(C)cc(C)[nH]c3=O)cc(-c3ccc(N4CCNCC4)nc3)cc21`, the parasite growth, % of DMSO control in assay [8] worked out at 4.84%. For the same molecule, in assay [9], the parasite growth remaining, % of DMSO control (lower = more inhibition) was 8.83%. Also, in [10], the parasite growth, % of control (lower = inhibition) was determined as 8.77%. The growth, % of control in assay [1] worked out at 6.2%. Besides, the cell viability, % of control (lower = more cytotoxic) in [2] is 133%. Further, the Potency result in assay [4] and in [11] was “inactive” in each case. Besides, the Potency in [12] was 23.5 µM (active); in assay [5], 11.8 µM (active); in [7] it was 18.7 µM (active).

In the case of `CC1=C[C@@H]2[C@@H]([C@@H](O)C[C@@]3(C)[C@H]2C[C@@H](C)[C@]3(O)C(=O)CO)[C@@]2(C)Cc3cnn(-c4ccccc4)c3C=C12`, the activity, percent of control in [13] was -0.0711%. Also, the remaining proliferation (% of control), lower = more inhibition in assay [14] was 0.0764%. Moreover, in assay [8], the parasite growth, % of DMSO control was found to be 33.4%. Besides, the parasite growth remaining, % of DMSO control (lower = more inhibition) in [9] was 8.93%. The parasite growth, % of control (lower = inhibition) in assay [10] was 46.9%. Besides, in [1], the growth, % of control turned out to be 11.6%. Also, the cell viability, % of control (lower = more cytotoxic) in assay [2] was 24.4%. The molecule also yielded a viability (% of control) in assay [3] of 32.5%. Moreover, the Potency entry in assay [4] and in [15] was “inactive” each time. Besides, the Potency is 23.5 µM (active) in [12], 23.5 µM (active) in assay [7], 20.9 µM (active) in assay [16] and 26.4 µM (active) in [17].

These data come from PubChem BioAssay (NCATS).
